# Laboratory results from PubChem BioAssay (NCI).
# This is part of a sample that, as a whole, favours compounds with a hit. Of some 83,000 tested, about 20% had one in any assay.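 For each line, cells grew in 96-well plates with the test compound present at a single concentration for 48 hours.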 A number with no mark means an inactive call. Calls of active or inactive are those of the source. Rule for the calls: active = growth percent below 10; inactive = the rest.
# Test system: HT29 colon
# Test: NCI-60 one-dose screen, 48 h (100 = growth as untreated, 0 = no growth, -100 = all killed)
# Settings: 10 µM
row,Structure (SMILES),growth
1,O=C(/C=C/c1ccc(Cl)cc1)c1nc2ccccc2n1Cc1ccc(F)cc1,5.22% (active)
2,CC1=C(CCC=O)C2=C(C)C3(CC3)[C@@](C)(O)C(=O)C2=C1,-56.1% (active)
3,O=C(NC([Se])=NC1CCCCC1)c1ccc2c(c1)OCO2,55.6%
4,C[C@H]1[C@H](OC(=O)CCC(=O)N(CCCc2cn(-c3ccc(C#N)cc3)nn2)CCNc2ccnc3cc(Cl)ccc23)O[C@@H]2OC3(C)CC[C@H]4[C@H](C)CC[C@@H]1[C@@]24OO3,18.6%
5,C[C@H]1[C@@H](Oc2ccc(-c3cn(-c4ccnc5cc(Cl)ccc45)nn3)cc2)O[C@@H]2OC3(C)CC[C@H]4[C@H](C)CC[C@@H]1[C@@]24OO3,22.3%
6,COc1ccc(/C=C/C(=O)c2nc3ccccc3n2Cc2ccc(Br)cc2)cc1,64.9%
7,COC(=O)CCn1c(-c2ccc(-n3cc(-c4ccc(O[C@H]5O[C@@H]6OC7(C)CC[C@H]8[C@H](C)CC[C@@H]([C@H]5C)[C@@]68OO7)cc4)nn3)cc2)nc2ccccc21,22.5%
8,C[C@H]1[C@H](OC(=O)CCC(=O)N(CCCc2cn(-c3ccc([N+](=O)[O-])cc3)nn2)CCNc2ccnc3cc(Cl)ccc23)O[C@@H]2OC3(C)CC[C@H]4[C@H](C)CC[C@@H]1[C@@]24OO3,-6.33% (active)

# Test system: SNB-75 CNS
# Test: as above
# Settings: 10 µM
row,Structure (SMILES),growth
1,O=C(/C=C/c1ccco1)c1nc2ccccc2n1Cc1ccc(Br)cc1,33.6%
2,O=C(/C=C/c1ccco1)c1nc2ccccc2n1Cc1ccc(F)cc1,28.7%
3,COc1cc2cc(C(=O)N3C[C@@H](CCl)c4c3cc(OC(=O)N3CCN(C)[C@@H]5CSSC[C@@H]53)c3ccccc43)[nH]c2c(OC)c1OC,-87.6% (active)
4,C#CC[Se]C(=O)c1ccc2n[se]nc2c1,56.5%
5,O=C(/C=C/c1ccc(Cl)cc1Cl)c1nc2ccccc2n1Cc1ccc(F)cc1,38.6%
6,O=C(/C=C/c1ccc(Cl)cc1)c1nc2ccccc2n1Cc1ccc(Br)cc1,79.2%
7,CCOP(=O)(OCC)C(NC(C)=O)C(=O)SCCN (configuration not stated),99.1%
8,COc1cc2cc(C(=O)N3C[C@@H](CCl)c4c3cc(OC(=O)N3CCN(C)[C@@H]5CSSC[C@H]53)c3ccccc43)[nH]c2c(OC)c1OC,-74.3% (active)
9,COc1ccc2cc([C@H](C)C(=O)[Se]CCC#N)ccc2c1,-46.8% (active)
10,CC12OOC(C)(OO1)C2CCC(=O)OCCNc1ccnc2cc(Cl)ccc12 (configuration not stated),90.5%
11,CC(C)N=C([Se])NC(=O)c1cccs1,-28.6% (active)
12,Cc1ccc2[nH]c(=S)n(-c3ccc(F)cc3)c(=O)c2c1,100%
13,CCOC(=O)C1=C(Nc2ccccc2)C(=O)OC12C(=O)Nc1ccccc12 (configuration not stated),80.6%
14,CC12CCC3(CCC(=O)NCCCNc4ccnc5cc(Cl)ccc45)[C@@](C)(OO[C@]3(C)O1)O2,-4.41% (active)
15,CC[C@]12C=CCN3CC[C@@]4(c5ccc(OC)cc5N(C)[C@H]4[C@@](O)(C(=O)OC)[C@@H]1OC(=O)CCCC[P+](C1CCCCC1)(C1CCCCC1)C1CCCCC1)[C@@H]32,-81.4% (active)
16,CC(=O)Oc1ccccc1C(=O)[Se]C(=NC(C)C)NC(C)C,-94.6% (active)
17,COCCOCCOCCOc1ccc(-n2cc(CCCN(CCNc3ccnc4cc(Cl)ccc34)C(=O)CCC(=O)O[C@@H]3O[C@@H]4OC5(C)CC[C@H]6[C@H](C)CC[C@@H]([C@H]3C)[C@@]46OO5)nn2)cc1,57.6%
18,C[C@H]1[C@@H](CC(=O)N[C@@H](Cc2coc3ccccc23)B(O)O)O[C@@H]2OC3(C)CC[C@H]4[C@H](C)CC[C@@H]1[C@@]24OO3,-19.3% (active)
19,COP(=O)(CC(F)(F)C(F)(F)F)OC,87.5%
20,CC12OOC(C)(OO1)C2CCC(=O)NCCNc1ccnc2cc(Cl)ccc12 (configuration not stated),101%

row,Structure (SMILES),growth
1,CC[C@]12C=CCN3CC[C@@]4(c5ccc(OC)cc5N(C)[C@H]4[C@@](O)(C(=O)OC)[C@@H]1OC(=O)CCC[P+](c1ccc(C)cc1)(c1ccc(C)cc1)c1ccc(C)cc1)[C@@H]32,-61.2% (active)
2,CC(C)N=C([Se])NC(=O)c1ccccc1,-49.5% (active)
3,CC[C@]12C=CCN3CC[C@@]4(c5ccc(OC)cc5N(C)[C@H]4[C@@](O)(C(=O)OC)[C@@H]1OC(=O)CCC[P+](C1CCCCC1)(C1CCCCC1)C1CCCCC1)[C@@H]32,-61.4% (active)
4,CC1=C(COCCOC(=O)c2ccc(S(=O)(=O)F)cc2)C2=C(C)C3(CC3)[C@@](C)(O)C(=O)C2=C1,-15.9% (active)
5,CC[C@]12C=CCN3CC[C@@]4(c5ccc(OC)cc5N(C)[C@H]4[C@@](O)(C(=O)OC)[C@@H]1OC(=O)CCCC[P+](c1ccc(OC)cc1)(c1ccc(OC)cc1)c1ccc(OC)cc1)[C@@H]32,-95.4% (active)
6,CC1=C(CCC=NNC(N)=O)C2=C(C)C3(CC3)[C@@](C)(O)C(=O)C2=C1,-96.2% (active)
7,CC[C@@]12CC(C(=O)OC)=C3Nc4cc5c(cc4[C@@]34CCN(C[C@H]3O[C@H]31)[C@@H]24)[C@@H]1[C@H](O5)[C@@H](O)[C@@]2(CC)CC(C(=O)OC)=C3Nc4cc(OC)ccc4[C@@]34CCN1[C@@H]24,-4.82% (active)
8,CCOP(=O)(CC(F)(F)C(F)(F)F)OCC,79.4%
9,CC1=C2C(=C[C@@](C)(COP(=O)(Oc3ccccc3)Oc3ccccc3)[C@@H]2O)C(=O)[C@@](C)(O)C12CC2,-94% (active)
10,CC(=O)Oc1ccccc1C(=O)NC([Se])=NC1CCCCC1,-75.3% (active)
11,C[C@H]1[C@H](OC(=O)CCC(=O)N(CCCc2cn(-c3ccc(CN4CCOCC4)cc3)nn2)CCNc2ccnc3cc(Cl)ccc23)O[C@@H]2OC3(C)CC[C@H]4[C@H](C)CC[C@@H]1[C@@]24OO3,38.7%
12,O=C(/C=C/c1ccc(Cl)cc1)c1nc2ccccc2n1Cc1ccc(F)cc1,60.9%
13,CC1=C(CCC=O)C2=C(C)C3(CC3)[C@@](C)(O)C(=O)C2=C1,-96.9% (active)
14,O=C(NC([Se])=NC1CCCCC1)c1ccc2c(c1)OCO2,10.6%
15,C[C@H]1[C@H](OC(=O)CCC(=O)N(CCCc2cn(-c3ccc(C#N)cc3)nn2)CCNc2ccnc3cc(Cl)ccc23)O[C@@H]2OC3(C)CC[C@H]4[C@H](C)CC[C@@H]1[C@@]24OO3,72.1%
16,C[C@H]1[C@@H](Oc2ccc(-c3cn(-c4ccnc5cc(Cl)ccc45)nn3)cc2)O[C@@H]2OC3(C)CC[C@H]4[C@H](C)CC[C@@H]1[C@@]24OO3,61.6%
17,COc1ccc(/C=C/C(=O)c2nc3ccccc3n2Cc2ccc(Br)cc2)cc1,66.1%
18,COC(=O)CCn1c(-c2ccc(-n3cc(-c4ccc(O[C@H]5O[C@@H]6OC7(C)CC[C@H]8[C@H](C)CC[C@@H]([C@H]5C)[C@@]68OO7)cc4)nn3)cc2)nc2ccccc21,48.5%
19,C[C@H]1[C@H](OC(=O)CCC(=O)N(CCCc2cn(-c3ccc([N+](=O)[O-])cc3)nn2)CCNc2ccnc3cc(Cl)ccc23)O[C@@H]2OC3(C)CC[C@H]4[C@H](C)CC[C@@H]1[C@@]24OO3,89.2%
